This note sets out measurements from PubChem BioAssay.

A short description of the first experiment: NFkB reporter suppression in cystic fibrosis bronchial cells – cell-based, uHTS hits, panel, cytotoxicity readout, dose response (AID 624344). The note with it: CF bronchial epithelial cells, PAF-induced NFkB reporter inhibition, with PAF, run 1; at 79 µM (top of the series) unless noted.
Take `O=C(NCc1cccnc1)/C(=C\c1ccc(-c2cccc(Cl)c2)o1)S(=O)(=O)c1ccccc1`: the inhibition (in general, the drop in the measured response relative to a control, in per cent) is 101%. On the same count and under the same terms, in the case of `CC1(Cc2ccc(Cl)cc2)C(=O)Nc2ccc(-c3cccnc3)cc21` (stereo not given) it was 107%. The same measure, in the same setting: in the case of `CCOC(=O)c1ccc(NC(=O)Nc2nncs2)cc1` it was 83.2%. For `CCCc1cc(-c2[nH]ncc2-c2ccc3c(c2)OCCCO3)c(O)cc1O`, the inhibition was determined as 108%.

For the compound `COc1ccc(-c2nc(N3CCOCC3)nc3n[nH]c(N)c23)cc1`, the inhibition is 117%. Turning to `COc1ccc2ncn(-c3ccccc3)c2c1`, the inhibition was found to be 104%. As to `c1csc(Cc2nn3c(-c4ccncc4)nnc3s2)c1`, the inhibition turned out to be 115%. Still for that read-out and setting: in the case of `Cc1c(O)ccc2c(-c3ccccc3)cc(=O)oc12` it was 105%; in that of `O=C(Nc1ccc(N2CCN(C(=O)c3ccccc3F)CC2)cc1)c1cncc(Br)c1`, 112%.

As for `Cc1ccc(Sc2c(C=O)c3ccccc3n2C)cc1`, the inhibition amounted to 105%.

On to `Cc1nc2sc(C(N)=O)c(N)c2c2c1CCCC2`, for which the inhibition turned out to be 116%.

As for `COc1ccc(-n2c(C)cc3cc(OC(C)=O)ccc32)cc1`, the inhibition was determined as 86.5%. Consider `Cc1ccc(C(=O)Nc2cccc(C(F)(F)F)c2)cc1NC(=O)c1cnnc2ccccc12`, for which the inhibition is 105%. `COC(=O)N1C(=O)[C@@](c2ccccc2)(C(C)C)N1C(=O)OC`: the inhibition worked out at 107%. With `Cc1ccc(NC(=O)CSc2ncnc3ccccc23)cc1S(=O)(=O)N1CCOCC1`, the inhibition amounted to 110%. Turning to `CCc1cc(SC#N)cc(C)c1NC(=O)CCl`, the inhibition amounted to 107%.

For `Cc1cc(C)nc(Sc2ncnc(N)c2[N+](=O)[O-])n1`, the inhibition came to 96.2%. For the compound `COc1ccccc1NS(=O)(=O)c1ccc(-c2cnc(C3CC3)o2)cc1`, the inhibition turned out to be 82.8%. In the case of `O=C(Nc1ccccc1N1CCOCC1)c1cc(-c2ccco2)nc2ccccc12`, the inhibition was determined as 102%. On to `CCOC(=O)c1c(-c2ccc(C)cc2)csc1NC(=O)c1ccc(N2C(=O)CCC2=O)cc1`, for which the inhibition came out at 30.1%. For `COc1ccc(S(=O)(=O)c2c(O)c3ccc(C(=O)Nc4ccccc4Cl)cc3[nH]c2=O)cc1`, the inhibition stood at 96.9%. Take `Cc1nn(-c2ccccc2)c(N2CCCC2)c1/C=N/NC(=O)c1cc(-c2ccccc2)nc2ccccc12`: the inhibition is 104%.

For `COc1ccc(-c2csc3ncnc(NCCN4CCOCC4)c23)cc1`, the inhibition turned out to be 112%. Consider `CC(=O)N1CC(=O)N=C1SCC(=O)Nc1nc(C)c(-c2ccccc2)s1`, for which the inhibition turned out to be 62.6%. Turning to `CCN1CCN(Cc2ccc(NC(=O)c3ccc(C)c(NC(=O)c4cc(-c5ccc(Br)cc5)n[nH]4)c3)cc2C(F)(F)F)CC1`, the inhibition was 102%.

Assay in a further experiment: as above
The conditions noted are these: CF bronchial epithelial cells, PAF-induced NFkB reporter inhibition, with PAF, run 2; at 79 µM (top of the series) unless noted.
As for `CCC(=O)Nc1nc(C)c(-c2csc(Nc3cccc(O)c3)n2)s1`, the inhibition was found to be 104%. In the case of `COC(=O)N1C(=O)[C@@](c2ccc(OC)cc2)(C(C)C)N1C(=O)OC`, the inhibition came to 102%.

Take `O=[N+]([O-])c1cccc(/C=N/Nc2cc(N3CCOCC3)ncn2)c1`: the inhibition is 102%. Consider `CC[C@H](CO)Nc1nc(Nc2cccc(Cl)c2)c2ncn(C(C)C)c2n1`, for which the inhibition turned out to be 108%. Same read-out and setting: in the case of `Cc1nn(-c2ccccn2)c2c1-c1nc(N)ncc1CC2` it was 102%; in that of `CCOCC(=O)NC1CCc2cc(OC(=O)COCC)c(OC)c(OC)c2-c2ccc(SC)c(=O)cc21` (stereo not given), 85.3%. As to `COc1ccc(-c2cnc(N)nc2-c2ccc(OC)cc2O)cc1`, the inhibition was determined as 102%. The same measure, in the same setting: in the case of `COc1cccc(-c2ccc3ncnc(NCc4cccs4)c3c2)c1` it was 99.9%; in that of `ON=C1c2ccccc2-c2cc(Br)ccc21`, 106%; in that of `Cc1nnc(SCC(=O)N2CCC(c3noc4ccc(F)cc34)CC2)s1`, 112%. Take `COc1ccc2c(c1)c(C(C)=O)c(C)n2-c1ccc(C(C)=O)cc1`: the inhibition came out at 101%.

`CC[C@@H](C(=O)[C@@H](C)[C@@H](O)[C@H](C)[C@@H]1O[C@@H]([C@@H](CC)C(=O)O)CC[C@@H]1C)[C@H]1O[C@]2(C=C[C@@H](O)[C@]3(CC[C@@](C)([C@H]4CC[C@](O)(CC)[C@H](C)O4)O3)O2)[C@H](C)C[C@@H]1C`: the inhibition is 107%. In the case of `NS(=O)(=O)c1ccc(CCNC(=O)c2ccc(C#CC3(O)CCCCC3)cc2)cc1`, the inhibition worked out at 102%. As to `COc1ccc(-c2cc(=O)oc3cc(O)ccc23)cc1`, the inhibition amounted to 103%. On to `CCC(CO)Oc1cc(NCc2ccc(Cl)cc2Cl)c2ncn(C(C)C)c2c1` (stereo not given), for which the inhibition was found to be 109%. Turning to `O=C(NCc1cccnc1)/C(=C\c1ccc(-c2cccc(Cl)c2)o1)S(=O)(=O)c1ccccc1`, the inhibition turned out to be 99.2%. As to `CC1(Cc2ccc(Cl)cc2)C(=O)Nc2ccc(-c3cccnc3)cc21` (stereo not given), the inhibition was 102%.

Consider `CCOC(=O)c1ccc(NC(=O)Nc2nncs2)cc1`, for which the inhibition came to 111%. As to `CCCc1cc(-c2[nH]ncc2-c2ccc3c(c2)OCCCO3)c(O)cc1O`, the inhibition came to 102%.

Take `COc1ccc(-c2nc(N3CCOCC3)nc3n[nH]c(N)c23)cc1`: the inhibition came to 104%. Same read-out and setting: under `COc1ccc2ncn(-c3ccccc3)c2c1` stands 101%; under `c1csc(Cc2nn3c(-c4ccncc4)nnc3s2)c1`, 102%; under `Cc1c(O)ccc2c(-c3ccccc3)cc(=O)oc12`, 114%.

Regarding `O=C(Nc1ccc(N2CCN(C(=O)c3ccccc3F)CC2)cc1)c1cncc(Br)c1`, the inhibition worked out at 99.6%. In the case of `Cc1ccc(Sc2c(C=O)c3ccccc3n2C)cc1`, the inhibition is 104%.

Consider `Cc1nc2sc(C(N)=O)c(N)c2c2c1CCCC2`, for which the inhibition worked out at 104%.

Consider `COc1ccc(-n2c(C)cc3cc(OC(C)=O)ccc32)cc1`, for which the inhibition worked out at 70.9%. Take `Cc1ccc(C(=O)Nc2cccc(C(F)(F)F)c2)cc1NC(=O)c1cnnc2ccccc12`: the inhibition was found to be 88.8%.

`COC(=O)N1C(=O)[C@@](c2ccccc2)(C(C)C)N1C(=O)OC`: the inhibition is 104%. For `Cc1ccc(NC(=O)CSc2ncnc3ccccc23)cc1S(=O)(=O)N1CCOCC1`, the inhibition was 98.4%. For `CCc1cc(SC#N)cc(C)c1NC(=O)CCl`, the inhibition is 99.9%.

`Cc1cc(C)nc(Sc2ncnc(N)c2[N+](=O)[O-])n1`: the inhibition is 88.9%.

`COc1ccccc1NS(=O)(=O)c1ccc(-c2cnc(C3CC3)o2)cc1`: the inhibition amounted to 97.8%.

For `O=C(Nc1ccccc1N1CCOCC1)c1cc(-c2ccco2)nc2ccccc12`, the inhibition was found to be 95.6%. Regarding `CCOC(=O)c1c(-c2ccc(C)cc2)csc1NC(=O)c1ccc(N2C(=O)CCC2=O)cc1`, the inhibition was found to be 81.4%. Turning to `COc1ccc(S(=O)(=O)c2c(O)c3ccc(C(=O)Nc4ccccc4Cl)cc3[nH]c2=O)cc1`, the inhibition came out at 106%. With `Cc1nn(-c2ccccc2)c(N2CCCC2)c1/C=N/NC(=O)c1cc(-c2ccccc2)nc2ccccc12`, the inhibition worked out at 80%. With `COc1ccc(-c2csc3ncnc(NCCN4CCOCC4)c23)cc1`, the inhibition came out at 100%.

In the case of `CC(=O)N1CC(=O)N=C1SCC(=O)Nc1nc(C)c(-c2ccccc2)s1`, the inhibition came to 73.4%. Turning to `CCN1CCN(Cc2ccc(NC(=O)c3ccc(C)c(NC(=O)c4cc(-c5ccc(Br)cc5)n[nH]4)c3)cc2C(F)(F)F)CC1`, the inhibition stood at 112%.
